Screening results (PubChem)
Hits are enriched below; roughly 5.4% of the tested compounds scored in any of these assays.
SMARCA2 activ – activators of SMARCA2 function; AID 652017; MG213 cells, MMTV-luciferase reporter, dexamethasone, overnight; actives 1% (n = 370,000); activation, % at 9.1 µM; in the data active = activation above about 7.8%;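 note: 0% = vehicle wells and 100% = reference activator wells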
GASC-1 inh – inhibitors of human GASC-1 (JMJD2C) demethylase | Q9H3R0 | GST-JMJD2C(1-420) H3K9me3 demethylation, DELFIA europium | inhibition, % at 2.35 µM | actives 0.069% (n = 330,000) | AID 2099;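 active = more than half of a compound's replicate wells show inhibition beyond 50%, single wells judged on their own value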;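 note: signal counts dimethyl H3K9 product captured on neutravidin plate; 0% = median of DMSO wells and 100% = 0.3 times that DMSO median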
Target sequence (Q9H3R0 1-420 limits assumed): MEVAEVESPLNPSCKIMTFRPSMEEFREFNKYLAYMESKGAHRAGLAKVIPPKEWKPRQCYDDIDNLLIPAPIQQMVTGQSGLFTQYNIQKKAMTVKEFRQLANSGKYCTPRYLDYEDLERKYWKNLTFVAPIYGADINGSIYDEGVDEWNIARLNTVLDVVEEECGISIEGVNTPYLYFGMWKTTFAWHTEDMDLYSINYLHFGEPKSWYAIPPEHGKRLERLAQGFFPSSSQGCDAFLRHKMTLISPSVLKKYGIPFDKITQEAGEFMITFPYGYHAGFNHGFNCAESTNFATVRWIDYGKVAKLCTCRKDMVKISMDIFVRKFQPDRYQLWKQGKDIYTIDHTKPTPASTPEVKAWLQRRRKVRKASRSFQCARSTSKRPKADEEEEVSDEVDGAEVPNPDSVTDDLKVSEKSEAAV
PfM18AAP inh – blocks P. falciparum M18 aspartyl aminopeptidase. actives 1.2% (n = 290,000). inhibition, % at 7.35 µM. AID 1822. recombinant PfM18AAP, H-Glu-NHMec fluorogenic cleavage;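 active = inhibition above the campaign mean inhibition over all tested compounds plus 3 SD, cut at about 28% in these data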;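 note: 0% = plate median of test compound wells and 100% = 2 mM ZnCl2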
Granule exo inh – lytic granule exocytosis inhibition | TALL-104 LAMP-1 surface exposure, flow cytometry; cells stimulated with thapsigargin and PMA | inhibition, % at 10 µM | actives 0.66% (n = 360,000);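 active = inhibition above about 55%, limit read from the data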
beta cell repl – inducers of beta-cell replication in MIN6 cells | actives 0.29% (n = 330,000) | proliferation, % at 10 µM | MIN6 cells proliferation, ATPlite luminescence, 48 h; cells starved in 0.2% serum; 100% = growth in 10% serum;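 active = compounds whose signal lies at least 3.5 SD above the mean of all wells on their plate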;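 note: 0% = DMSO-treated cells in low-serum medium and 100% = 10% serum control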
ALR inh – inhibitors of human sulfhydryl oxidase ALR; purified ALR, DTT oxidation, H2O2 HRP-luminol luminescence; inhibition, % (test concentration not listed); actives 3.8% (n = 290,000); AID 485317;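 active = mean replicate inhibition above about 79%, with every replicate also reaching it, limit read from the data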
Target sequence (P55789 whole entry, looked up): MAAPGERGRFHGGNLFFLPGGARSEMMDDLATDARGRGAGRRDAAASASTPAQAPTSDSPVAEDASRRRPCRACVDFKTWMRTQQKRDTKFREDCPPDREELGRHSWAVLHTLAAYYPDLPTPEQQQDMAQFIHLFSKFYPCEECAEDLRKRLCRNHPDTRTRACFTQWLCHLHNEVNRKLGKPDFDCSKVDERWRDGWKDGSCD
The depositor's hits bear a star; · = not tested or not shown.

SMILES | SMARCA2 activ | GASC-1 inh | PfM18AAP inh | Granule exo inh | beta cell repl | ALR inh
Cc1ccc2nc(N3C(=O)C(O)=C(C(=O)c4ccc(C)o4)C3c3ccco3)sc2c1 (configuration not stated) | 1.6 | -10.0 | · | -0.4 | -6.6 | 2.3
COc1ccc(Br)cc1S(=O)(=O)NCc1ccccc1 | -2.6 | -9.5 | -1.1 | -1.8 | 0.0 | -10.7
CCOC(=O)c1sc2nc3c(SCC(=O)O)cc(C(=O)c4ccccc4O)cn3c(=O)c2c1C | -2.3 | 7.3 | -7.6 | -1.9 | -4.7 | 7.7
CCC(=O)Nc1ccc2c(c1)nc1n2CCSC1 | -0.6 | -4.2 | -2.4 | -1.8 | -0.2 | 98.7*
CC(C)Nc1c([N+](=O)[O-])c(=O)oc2ccccc12 | -4.2 | 15.1 | 4.0 | -2.0 | 1.5 | 4.9
CCOC(=O)/C=C/S(=O)(=O)c1ccc(NC(C)=O)cc1 | -12.1 | -2.2 | -74.0 | 16.1 | -5.9 | 98.1*
COc1cc(S(=O)(=O)Nc2ccc(C)cc2)ccc1N=Cc1c(C)[nH]n(-c2ccc(C)cc2)c1=O | 0.7 | -3.5 | 2.8 | -1.1 | 0.0 | -6.3
COc1ccc(/C(O)=C2\C(=O)C(=O)N(CCN(C)C)C2c2cccc(OC)c2OC)cc1 (configuration not stated) | 9.6* | 1.7 | 3.1 | 1.1 | -0.1 | 1.1
COC(=O)C1CN(Cc2cn(Cc3ccc(Cl)cc3)nn2)CCS(=O)(=O)N1Cc1ccc(F)cc1 (configuration not stated) | -2.8 | · | · | · | · | ·
CCCCCCCCN1C(=O)[C@@H](CC(=O)NCc2ccc(C)o2)C[C@@]2(C(=O)OC)C1=C[C@H](C(C)C)O[C@@H]2C1CC1 | -2.7 | · | · | · | · | ·
Cc1ccc(N2CCN(C(=S)c3ccc(-c4cccc([N+](=O)[O-])c4)o3)CC2)cc1 | -0.4 | -17.8 | 30.1* | 0.8 | -3.0 | ·
CCOc1ccc(C2NC(=O)c3sc(=S)n(-c4ccccc4)c3N2)cc1 (configuration not stated) | -3.5 | 4.0 | 6.3 | 0.7 | 0.0 | 80.9*
COc1ccc(NC(=O)c2ccc(-c3ccccc3C(F)(F)F)o2)cc1 | 7.9* | -3.4 | 5.9 | -6.0 | -4.4 | ·
COc1cc(/C=N/NC(=O)c2ccc(O)cc2)ccc1Oc1ccc([N+](=O)[O-])cn1 | -2.3 | 8.1 | 2.4 | -1.7 | -0.5 | 92.4*
CCOc1cc(-c2c(C#N)c(N)nc3c2CCCC3C)ccc1O (configuration not stated) | -1.4 | -1.9 | 5.8 | 0.1 | 2.5 | 97.6*
O=C(NN=C(Cc1ccccc1)Cc1ccccc1)c1ccccc1F | 0.6 | -0.6 | -0.3 | 2.4 | -3.4 | -2.3
CCOC(=O)CNC(=O)N1C[C@H]2CON(C)[C@H]2C[C@H]1c1ccccc1Br | -6.0 | · | · | -4.5 | · | ·
CCCCC1OC(CCc2ccccc2)CC2=C1C(=O)OC(C)(C)O2 (configuration not stated) | -3.5 | · | · | · | · | ·
Cc1ccc(Cl)cc1NC(=O)N(C)CCOC(=O)Nc1cccc(Cl)c1 | -5.5 | · | · | · | · | ·
O=S(=O)(c1ccc(Cl)c(NC(=S)Nc2cccc(O)c2)c1)N1CCOCC1 | 1.5 | 7.8 | 17.4 | 1.3 | -1.1 | 45.7
Cc1cccc(OCCOCCSc2ncccn2)c1 | -1.2 | -14.4 | 5.7 | 0.0 | -2.6 | -12.2
O=C(N/N=C/C(Br)=C/c1ccccc1)C(O)c1ccccc1 (configuration not stated) | 5.7 | -2.2 | 12.9 | 5.5 | -5.8 | -5.1
CCCCCCCCN1C(=O)[C@@H](CC(=O)NCCCN2CCCC2=O)C[C@@]2(C(=O)OC)C1=C[C@H](C(C)C)O[C@@H]2C1CC1 | -0.1 | · | · | · | · | ·
CCCCCCC/C=N/Nc1nnc(Cc2ccccc2)c(=O)[nH]1 | 0.2 | -5.6 | 28.1* | -19.1 | -2.9 | -8.7
CCOC(=O)[C@@]12CCCC3=C1N(CCC3)C(=O)[C@H]2CC(=O)NCCc1ccccc1OC | -3.1 | · | · | · | · | ·
SMILES | SMARCA2 activ | GASC-1 inh | PfM18AAP inh | Granule exo inh | beta cell repl | ALR inh
COc1ccc(N2CCN(CCCNC(=O)COc3ccc(C)cc3)CC2)cc1 | -5.4 | · | · | · | · | ·
CCOc1cc(CNCC(O)c2ccccc2)cc(Cl)c1OC (configuration not stated) | -0.6 | 2.1 | -1.2 | 9.4 | -1.9 | 99.4*
Fc1cccc(Cl)c1C1Nc2cccc3cccc(c23)N1 | -1.8 | 5.7 | 2.6 | 31.1 | -4.8 | -16.4
Cc1cc2[nH]c(=O)c(=O)[nH]c2cc1S(=O)(=O)N1CCN(c2ccccc2)CC1 | -2.5 | 3.6 | 4.9 | -3.3 | 0.1 | 97.0*
CC(C)(C)C(=O)NC(=S)Nc1ccccc1N1CCCC1 | 1.6 | -4.3 | 17.9 | -3.5 | -2.9 | 98.4*
Cc1[nH]c2ccccc2c1C(C[N+](=O)[O-])c1cccs1 (configuration not stated) | -0.1 | 2.0 | 17.5 | -0.5 | -2.4 | 59.0
O=C(CSCc1ccc(Cl)cc1)NN=C1CCCC1 | -2.8 | 4.6 | 0.5 | -2.0 | -1.9 | 10.5
CCN(CC)c1ccc(-c2nn3c(-c4ccccc4Cl)nnc3s2)cc1 | 0.6 | · | · | · | · | ·
CCN(CC)c1ccc(CC(=O)NC(C)Cc2ccccc2)cc1 (configuration not stated) | 1.7 | 9.0 | -0.8 | -2.9 | -0.7 | 100.1*
O=C(O)c1ccc(N/N=C/C(Br)=C/c2ccccc2)cc1 | -0.4 | -0.7 | 1.5 | 15.2 | -6.1 | 98.3*
Cc1nc(N2CCN(c3ccccc3)CC2)[nH]c(=O)c1C | 2.3 | 2.3 | 0.3 | 0.1 | -1.8 | 96.8*
CC(C)Nc1c(N)c(=O)oc2ccccc12 | 1.2 | -17.5 | 23.4 | -16.5 | -1.3 | 91.9*
CC(C)COC(=O)NCC12C=CC(O1)C1C(=O)N(c3ccc(Cl)cc3)C(=O)C12 (configuration not stated) | 2.6 | 1.4 | -16.9 | 90.9* | -1.3 | ·
COc1ccccc1N1CCN(CCN(C(=O)C2CCCCC2)c2ccccn2)CC1 | -3.6 | 24.9 | · | 2.5 | -3.0 | 97.1*
c1ccc(N/N=C(\Cc2ncc[nH]2)c2ccccc2)cc1 | -5.0 | -6.3 | 8.9 | -0.2 | -2.3 | 98.7*
Cc1nc2ccc(OC(=O)c3ccccc3)cc2s1 | 1.4 | -1.6 | -3.9 | -1.4 | 0.6 | 0.4
C=CCn1c(C)csc1=Nc1ccc(C(C)=O)cc1 | 1.3 | 10.5 | 9.9 | 11.4 | 0.6 | 16.2
O=C(NCCN1C(=O)S/C(=C\c2ccccc2Cl)C1=O)C1=COCCO1 | -1.3 | 2.9 | · | 2.9 | -2.2 | 1.0
